Measured values as given in PubChem BioAssay (NCATS).
Inconclusive results are not listed. Unmarked numbers belong to inactive results. Active and inactive are the calls of the source. The call rests on the fitted dose curve; in most records, active means well fitted inhibition curve with a large enough effect; inconclusive means small, poorly fitted or top-dose-only effect; inactive means flat fitted curve, though single readings scatter.

Experiment: qHTS for differential inhibitors of proliferation of Plasmodium falciparum line Dd2 (AID 1882); further: nearly all actives have a fitted effect of over 65% in size
Details: Potency: Plasmodium falciparum Dd2 proliferation inhibition; series mostly up to 28.7 µM; activity change, negative = inhibition: at the top concentration
Source text: NIH Molecular Libraries Probe Production Network [MLPCN]
NIH National Institute of Allergy and Infectious Diseases [NIAID]
NIH Chemical Genomics Center [NCGC]
Assay Provider: Xinzhuan Su, NIAID
Plasmodium falciparum is a virulent malarial parasite that kills 1-2 million people worldwide each year. Transmitted by mosquitoes, the sporozoite form of the parasite enters the blood stream to infect hepatocytes, where they become merozoites that infect red blood cells (erythrocytes). Within erythrocytes, merozoites begin a […] cycle of growth and division, after which the parasite is released to infect new red blood cells. Gametocytes, which form within erythrocytes as well, circulate in the bloodstream and are ingested by the mosquito, thereby completing the life cycle. To profile malarial isolates for differential chemical responses and to identify inhibitors of malarial growth, an assay that measures P. falciparum growth and replication within erythrocytes was employed. This assay uses a DNA binding fluorescent dye (SYBR Green) to detect parasite DNA following cell lysis. Because mature erythrocytes lack DNA, only Plasmodium-derived DNA is detected. The P. falciparum line Dd2, derived from a malarial isolate from […], was used.
NCGC Assay Protocol Summary:
The SYBR Green viability assay was adapted from a method described previously (Plouffe et al., 2008). For screening 3 ul culture medium was dispensed into 1536 well black clear bottom plates (Aurora Biotechnologies) using a Multidrop Combi (Thermo Fisher Scientific Inc.), 23 nL compounds in DMSO were added by a pin tool (Kalypsys), and 5 ul of erythrocytes infected with P. falciparum line Dd2 (0.3% parasitemia, 2.5% hematocrit final concentration) were added. The plates were incubated at 37 C in a humidified incubator in 5% CO2 for 72 h, and 2 ul lysis buffer (20 mM Tris HCl, 10 mM EDTA, […]% saponin, 1.6% triton X, 10X SYBR Green I supplied as 10,000X […] by Invitrogen) was added to each well. The plates were mixed for 25 sec with gentle shaking and incubated overnight at room temperature in the dark. The following morning, fluorescence intensity at 485(14) nm excitation and 535(25) nm emission wavelengths was measured on an EnVision (Perkin Elmer) plate reader. Plate reads were normalized relative to the control inhibitor (0.29 uM artemisinin) and vehicle (DMSO) wells present on each plate and then corrected by an algorithm using vehicle-only control plates at the beginning and end of the compound plate stack.
Plouffe D, Brinker A, McNamara C, Henson K, Kato N, Kuhen K, Nagle A, Adrian F, Matzen JT, Anderson P, Nam TG, Gray NS, Chatterjee A, Janes J, Yan SF, Trager R, Caldwell JS, Schultz PG, Zhou Y, Winzeler EA. […] Proc Natl Acad Sci U S A. 2008, 105(26), pp 9059-64.
Potency means the concentration at half of the fitted maximal effect.

Compound	Potency	activity change, negative = inhibition
CC/C(=C(\c1ccccc1)c1ccc(OCCN(C)C)cc1)c1ccccc1	11.2 µM (active)	
CCN(CC)CCNC(=O)c1ccc(N)cc1		1.34%
C[N+](C)(C)CCCCCC[N+](C)(C)C	inactive	
O=C1NCC2(CCN(CCc3ccccc3)CC2)O1		-28.3%
CC1=C(/C=C/C(C)=C/C=C/C(C)=C/C(=O)Nc2ccc(O)cc2)C(C)(C)CCC1	11.2 µM (active)	
CCN(CC)CCOC(=O)c1ccc(N)cc1		2.77%
O=c1cc(-c2ccc(O)cc2)oc2cc(O)cc(O)c12		-13.3%
CCCNC(=O)NS(=O)(=O)c1ccc(Cl)cc1		5.93%
NC(N)=Nc1nc(CSCC/C(N)=N/S(N)(=O)=O)cs1		-4.79%
COC(=O)[C@@H]1[C@H]2C[C@H]3c4[nH]c5ccccc5c4CCN3C[C@@H]2CC[C@@H]1O		-14.1%
NCCS		4.84%
CC1(C)CCC2=C(O1)c1ccccc1C(=O)C2=O	12.6 µM (active)	
O=c1c(-c2ccc(O)cc2)coc2cc(O)ccc12		-11.4%
CC(=O)c1ccc(S(=O)(=O)NC(=O)NC2CCCCC2)cc1		0.353%
COc1cccc(-c2cc(=O)c3ccccc3o2)c1N		-25.1%
CCN1CCC[C@H]1CNC(=O)c1cc(S(N)(=O)=O)ccc1OC		11.2%
O=C1NC(=O)C(c2ccccc2)(c2ccccc2)N1		-1.03%
CC(=O)N[C@@H](CS)C(=O)O		4.03%
CC(=O)CCCCn1c(=O)c2c(ncn2C)n(C)c1=O		-6.98%
COc1ccccc1N1CCN(CCCNc2cc(=O)n(C)c(=O)n2C)CC1		-24.2%
CCN(CC)C(=O)c1ccc(O)c(OC)c1		-1.21%
